Assay results from PubChem BioAssay (Tox21).
Where “and” joins values, the source holds several entries; their conditions need not be identical. Equal values may be shown once. Inconclusive results are not listed. A structure can be active in one record and inactive in another. Calls of active or inactive are those of the source. Unless noted, the call rests on the fitted dose curve.

Tests used:
[1] = Nuclear factor erythroid 2-related factor 2/antioxidant responsive element (Nrf2/ARE) small molecule agonists: qHTS cell viability counter screen in human keratinocytes (AID 1919968; active means well fitted curve in the direction sought with a large enough effect in the repeat runs; an effect the other way counts as inactive or inconclusive; further: nearly all actives have a fitted effect of over 55% in size; further: potency means the concentration at half of the fitted maximal effect)
In short: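 Cytotoxicity was multiplexed with the Nrf2/ARE luciferase assay in the same wells. Stably transfected HaCaT keratinocytes were treated with test compounds for 23 h at 37 C. Cell viability was then measured by CellTiter-Fluor fluorescence.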

[2] = Nuclear factor erythroid 2-related factor 2/antioxidant responsive element (Nrf2/ARE) small molecule agonists: luciferase reporter gene qHTS assay in human keratinocytes (AID 1919969); further: nearly all actives have a fitted effect of over 35% in size
[3] = molecular target: Gonadotropin-releasing hormone receptor (Homo sapiens) (UniProt P30968); assay: Human gonadotropin-releasing hormone receptor (GnRHR) small molecule agonists, calcium flux assay in GnRHR-HEK293 cells (AID 1920063); further: nearly all actives have a fitted effect of over 35% in size
In short: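 Agonist activity was measured as intracellular calcium flux in HEK293 cells engineered to stably express human GnRHR. After dye loading for 1 hour at 37 C, compounds in DMSO were added and fluorescence was followed for 3 minutes.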

[4] = molecular target: KiSS-1 receptor (Homo sapiens) (UniProt Q969F8); assay: Human kisspeptin (KISS1R) small molecule agonists, calcium flux assay in KISS1R-HEK293 cells (AID 1920064; active means well fitted curve in the direction sought with a large enough effect in the repeat runs; an effect the other way counts as inactive or inconclusive)
In short: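 Agonist activity is monitored as intracellular calcium rise in engineered HEK293 cells carrying human KISS1R. Cells are dye-loaded for 1 h at 37 C before compound addition, and fluorescence is recorded for 3 min.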

[5] = G protein-coupled receptor (GPCR) small molecule agonists, calcium flux assay: HEK293 wild type cell line counter screen (AID 1920065)
In short: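 Seed cells, incubate 18 h (37 C, 5% CO2); add calcium dye, 1 h at 37 C; pin-transfer compounds, ATP control or DMSO; read fluorescence 480/540 nm each second for 3 min.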

[6] = p53 small molecule agonists, cell-based qHTS assay with human liver microsomes (AID 1963577); further: potency means the concentration at half of the fitted maximal effect
In short: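 Fluorescence of the beta-lactamase reporter in p53RE-bla cells, detected with LiveBLAzer substrate (2 h, room temperature, dark), served as the read-out after 16 h compound exposure at 37 C with human liver microsomes and NADPH, each 0.5 mg/mL final.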

[7] = p53 small molecule agonists, cell-based qHTS assay with rat liver microsomes (AID 1963578); further: potency means the concentration at half of the fitted maximal effect
In short: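 Cells carrying a p53 response element–beta-lactamase reporter were plated and rested 5 h, then dosed with compound in DMSO plus rat liver microsomes and NADPH, each at 0.5 mg/mL final. After 16 h at 37 C, LiveBLAzer substrate was added for 2 h.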

[8] = p53 small molecule agonists, cell-based qHTS assay with human liver microsomes: qHTS cell viability counter screen (AID 1963579); further: nearly all actives have a fitted effect of over 45% in size; further: potency means the concentration at half of the fitted maximal effect
In short: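 Cytotoxicity counter screen: p53RE-bla, 4,000 cells/well; 5 h settle, 37 C/5% CO2; cpd + HLM 0.5 mg/mL + NADPH 0.5 mg/mL (final); 16 h, 37 C; CellTiter-Glo, 30 min RT, luminescence.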

[9] = p53 small molecule agonists, cell-based qHTS assay with rat liver microsomes: qHTS cell viability counter screen (AID 1963580); further: nearly all actives have a fitted effect of over 45% in size; further: potency means the concentration at half of the fitted maximal effect
In short: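 After the beta-lactamase ratio was read, CellTiter-Glo was added to the same wells and luminescence measured at 30 min; cells had been treated 16 h at 37 C with compounds, rat liver microsomes and NADPH (0.5 mg/mL final each).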

[10] = p53 small molecule agonists, cell-based qHTS assay: qHTS cell viability counter screen (AID 1963581); further: nearly all actives have a fitted effect of over 45% in size
In short: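 Viability was counter-screened in parallel with the p53 agonist reporter by measuring intracellular ATP luminescence in the same HCT-116 p53RE-bla wells after 16 h compound treatment at 37 C.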

[11] = molecular target: Muscarinic acetylcholine receptor M1 (Homo sapiens) (UniProt P11229); assay: Cholinergic receptor muscarinic 1 (CHRM1) small molecule antagonists, cell-based qHTS assay (AID 1963588); further: nearly all actives have a fitted effect of over 40% in size
In short: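 Compounds were tested at 15 concentrations in three independent runs. Dye-loaded CHRM1-CHO cells were exposed 5 min at room temperature before stimulation by acetylcholine added at 50nM. Intracellular calcium was read kinetically on FDSS for 3 min.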

[12] = molecular target: Muscarinic acetylcholine receptor M1 (Homo sapiens) (UniProt P11229); assay: Cholinergic receptor muscarinic 1 (CHRM1) small molecule agonists, cell-based qHTS assay (AID 1963589); further: nearly all actives have a fitted effect of over 35% in size
In short: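 Cells were plated and incubated 18 h at 37 C/5% CO2, loaded with calcium dye for 1 h at 37 C, then treated with compounds in DMSO. Fluorescence was recorded kinetically at 1 sec intervals.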

[13] = cAMP Responsive Elements (CRE) small molecule agonists, cell-based qHTS assay (AID 1963590)
In short: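 Cells carrying a CRE-driven beta-lactamase reporter (HEK 293T) are seeded, incubated overnight (18 h), and treated with test compounds for 3 h at 37 C; reporter activity is then detected with a FRET substrate after 2 h at room temperature.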

[14] = cAMP Responsive Elements (CRE) small molecule antagonists, cell-based qHTS assay (AID 1963591; active means well fitted inhibition curve with a large enough effect in the signal ratio in the repeat runs, not every such curve was filed as active; the % refers to the signal ratio)
In short: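 Cells (CRE-bla HEK 293T, DMEM with 10% dialyzed FBS and 25 mM HEPES) are seeded and incubated 18 h. Compounds are added with NKH477 agonist at 0.25 uM final for 3 h, then FRET substrate for 2 h.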

[15] = molecular target: Beta-2 adrenergic receptor (Homo sapiens) (UniProt P07550); assay: Adrenergic beta2 receptor (ADRB2) small molecule antagonists, cell-based qHTS assay (AID 1963592); further: series mostly up to about 92 µM; nearly all actives have a fitted effect of over 50% in size
In short: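 Assay format: CHO-ADRB2 cells, 18-20hr seeding at 37C/5% CO2, then compound plus 1nM isoproterenol agonist mix for 0.5hr RT. Homogeneous time-resolved fluorescence cAMP detection after 1hr, expressed as 665/615 nm ratio.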

[16] = molecular target: Beta-2 adrenergic receptor (Homo sapiens) (UniProt P07550); assay: Adrenergic beta2 receptor (ADRB2) small molecule agonists, cell-based qHTS assay (AID 1963593);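 further: CHO cells stably overexpressing human ADRB2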
In short: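 CHO cells stably over-expressing ADRB2 were plated overnight at 37C, then dosed with compounds plus a stimulation mix containing 100uM IBMX and 25uM Ro-20-1724 for 0.5hr at room temperature. cAMP was measured by HTRF competition, 1hr.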

[17] = molecular target: D(2) dopamine receptor (Homo sapiens) (UniProt P14416); assay: Dopamine D2 receptor (DRD2) small molecule agonists, cell-based qHTS assay (AID 1963594); further: nearly all actives have a fitted effect of over 35% in size
In short: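 HEK293 cells stably expressing human DRD2, pre-treated with PDE inhibitor Ro20-1724 (0.1 mM final) and compound 10 min at room temperature, then stimulated with NKH477 (200nM […]) for 30 min. cAMP read by HTRF (665/620 nm).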

[18] = molecular target: D(2) dopamine receptor (Homo sapiens) (UniProt P14416); assay: Dopamine D2 receptor (DRD2) small molecule antagonists, cell-based qHTS assay (AID 1963595; active means well fitted inhibition curve with a large enough effect in the signal ratio in the repeat runs, with a control signal flat; the % refers to the signal ratio)
In short: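 Cells were plated and grown for 24 h at 37 °C. Ro20-1724 (0.1 mM final) went in first, then compound for 10 min. NKH477 (200 nM) with quinpirole (12 nM) followed for 30 min at RT, then HTRF detection reagents for 1 h.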

[19] = molecular target: 5-hydroxytryptamine receptor 2A (Homo sapiens) (UniProt P28223); assay: 5-hydroxytryptamine receptor 2A (HTR2A) small molecule agonists, cell-based qHTS assay (AID 1963587); further: nearly all actives have a fitted effect of over 30% in size
In short: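 CHO cells stably expressing human HTR2A, plated 18 h, loaded with calcium dye 1 h at 37 C. Agonist mode: compounds added and intracellular calcium fluorescence recorded kinetically for 2 min at 1 sec intervals.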

[20] = p53 small molecule agonists, cell-based qHTS assay (AID 1963582; active means well fitted activation curve with a large enough effect in the signal ratio in the repeat runs, not every such curve was filed as active; the % refers to the signal ratio)
In short: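 Cells carrying a p53-responsive bla reporter are treated with test compounds for 16 h at 37 C; beta-lactamase activity is then detected with LiveBLAzer B/G FRET substrate after 2 h at room temperature.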

Measured: Potency

Sequence of 5-hydroxytryptamine receptor 2A (Homo sapiens) (P28223 whole entry, looked up): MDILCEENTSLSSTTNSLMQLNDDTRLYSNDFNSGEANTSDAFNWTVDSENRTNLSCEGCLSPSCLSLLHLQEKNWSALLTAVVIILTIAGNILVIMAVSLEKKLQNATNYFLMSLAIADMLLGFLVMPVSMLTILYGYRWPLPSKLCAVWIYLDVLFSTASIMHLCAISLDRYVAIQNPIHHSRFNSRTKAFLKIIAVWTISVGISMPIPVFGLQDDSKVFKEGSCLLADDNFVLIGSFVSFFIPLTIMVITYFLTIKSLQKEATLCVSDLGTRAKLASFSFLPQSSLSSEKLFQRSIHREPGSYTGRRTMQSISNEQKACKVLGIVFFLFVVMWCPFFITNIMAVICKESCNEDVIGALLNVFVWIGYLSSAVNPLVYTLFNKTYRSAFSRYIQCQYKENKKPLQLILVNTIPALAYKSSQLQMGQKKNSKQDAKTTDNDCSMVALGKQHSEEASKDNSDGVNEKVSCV
Sequence of Beta-2 adrenergic receptor (Homo sapiens) (P07550 whole entry, looked up): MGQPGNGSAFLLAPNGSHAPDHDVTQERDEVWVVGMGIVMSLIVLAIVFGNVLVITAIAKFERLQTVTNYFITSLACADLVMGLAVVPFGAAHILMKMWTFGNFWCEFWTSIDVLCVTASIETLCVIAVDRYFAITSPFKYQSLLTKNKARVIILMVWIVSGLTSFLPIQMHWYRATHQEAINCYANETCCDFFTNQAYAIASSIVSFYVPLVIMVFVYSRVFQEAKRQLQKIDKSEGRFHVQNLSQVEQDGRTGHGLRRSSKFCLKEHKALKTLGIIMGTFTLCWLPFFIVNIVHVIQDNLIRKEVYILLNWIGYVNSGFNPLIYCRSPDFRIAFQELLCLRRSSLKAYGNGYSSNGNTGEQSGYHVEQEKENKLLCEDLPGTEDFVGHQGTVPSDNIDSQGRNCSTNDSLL
Sequence of D(2) dopamine receptor (Homo sapiens) (P14416 whole entry, looked up): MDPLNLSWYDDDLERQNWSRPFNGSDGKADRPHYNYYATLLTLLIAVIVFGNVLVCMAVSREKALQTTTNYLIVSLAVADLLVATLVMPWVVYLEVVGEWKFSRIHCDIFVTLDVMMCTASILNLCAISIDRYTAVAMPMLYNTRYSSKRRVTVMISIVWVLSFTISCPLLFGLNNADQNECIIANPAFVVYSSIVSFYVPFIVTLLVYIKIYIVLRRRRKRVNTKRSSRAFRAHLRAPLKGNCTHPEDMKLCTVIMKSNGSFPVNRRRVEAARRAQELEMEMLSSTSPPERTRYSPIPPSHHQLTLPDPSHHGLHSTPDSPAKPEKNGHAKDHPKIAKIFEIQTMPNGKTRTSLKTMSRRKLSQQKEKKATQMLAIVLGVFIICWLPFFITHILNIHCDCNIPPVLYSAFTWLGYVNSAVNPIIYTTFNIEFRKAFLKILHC
Sequence of Gonadotropin-releasing hormone receptor (Homo sapiens) (P30968 whole entry, looked up): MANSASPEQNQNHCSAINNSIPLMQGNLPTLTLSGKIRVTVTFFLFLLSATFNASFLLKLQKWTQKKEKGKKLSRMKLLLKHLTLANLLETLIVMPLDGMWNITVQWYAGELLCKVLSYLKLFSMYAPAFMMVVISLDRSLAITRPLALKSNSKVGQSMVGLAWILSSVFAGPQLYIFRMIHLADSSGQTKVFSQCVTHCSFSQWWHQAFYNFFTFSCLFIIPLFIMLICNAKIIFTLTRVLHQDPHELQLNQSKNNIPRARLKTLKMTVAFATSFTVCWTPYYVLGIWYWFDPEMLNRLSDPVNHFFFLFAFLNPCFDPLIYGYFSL
Sequence of Muscarinic acetylcholine receptor M1 (Homo sapiens) (P11229 whole entry, looked up): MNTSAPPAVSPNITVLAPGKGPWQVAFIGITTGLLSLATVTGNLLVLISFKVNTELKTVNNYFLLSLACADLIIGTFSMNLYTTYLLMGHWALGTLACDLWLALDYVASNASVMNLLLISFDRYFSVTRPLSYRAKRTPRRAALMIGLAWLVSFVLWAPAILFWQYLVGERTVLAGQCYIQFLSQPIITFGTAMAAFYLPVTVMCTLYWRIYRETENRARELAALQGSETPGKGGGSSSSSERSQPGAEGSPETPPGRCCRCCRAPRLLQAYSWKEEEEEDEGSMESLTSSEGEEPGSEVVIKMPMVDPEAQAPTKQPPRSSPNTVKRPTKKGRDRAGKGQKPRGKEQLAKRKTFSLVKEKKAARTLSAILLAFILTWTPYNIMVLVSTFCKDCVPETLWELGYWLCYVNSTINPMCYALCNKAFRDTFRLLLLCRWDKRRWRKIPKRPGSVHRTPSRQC
Sequence of KiSS-1 receptor (Homo sapiens) (Q969F8 whole entry, looked up): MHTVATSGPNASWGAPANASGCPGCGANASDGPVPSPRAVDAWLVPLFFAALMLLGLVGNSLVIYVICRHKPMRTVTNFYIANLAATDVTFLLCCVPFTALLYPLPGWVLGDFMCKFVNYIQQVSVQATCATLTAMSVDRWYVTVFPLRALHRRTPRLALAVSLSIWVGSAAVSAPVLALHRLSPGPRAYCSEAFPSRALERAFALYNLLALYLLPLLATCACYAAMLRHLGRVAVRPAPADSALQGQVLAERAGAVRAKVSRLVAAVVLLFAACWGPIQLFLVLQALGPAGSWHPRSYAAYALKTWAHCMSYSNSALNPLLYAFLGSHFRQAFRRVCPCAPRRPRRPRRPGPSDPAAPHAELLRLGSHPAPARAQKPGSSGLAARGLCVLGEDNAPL

O=S(=O)(O)c1cccc(S(=O)(=O)O)c1
inactive: [1] | [2] | [3] | [4] | [5] | [6] | [7] | [8] | [9] | [10] | [11] | [12] | [13] | [14] | [15] | [16] | [17] | [18]

ON(Cc1ccccc1)Cc1ccccc1
inactive: [1] | [2] | [3] | [4] | [5] | [6] | [7] | [8] | [9] | [10] | [19] | [11] | [12] | [13] | [14] | [15] | [16] | [17] | [18]

Cc1ccc(S(N)(=O)=O)cc1
inactive: [1] | [2] | [3] | [4] | [5] | [6] | [7] | [8] | [9] | [10] | [19] | [11] | [12] | [13] | [14] | [15] | [17] | [18]

CN(CCOc1ccc(CC2SC(=O)NC2=O)cc1)c1ccccn1 (stereo not given)
inactive: [1] | [2] | [3] | [4] | [5] | [6] | [7] | [8] | [9] | [10] | [15] | [17] | [18]

O=C(O)c1cc(-c2ccccc2)nc2ccccc12
inactive: [1] | [2] | [3] | [4] | [5] | [6] | [7] | [8] | [9] | [10] | [11] | [12] | [14] | [15] | [16] | [17] | [18]

CCCC=O
inactive: [1] | [2] | [3] | [4] | [5] | [6] | [7] | [8] | [9] | [10] | [19] | [11] | [12] | [13] | [14] | [15] | [17]

COc1cccc(OC)c1O
inactive: [1] | [2] | [3] | [4] | [5] | [6] | [7] | [8] | [9] | [10] | [19] | [11] | [12] | [13] | [14] | [15] | [17] | [18]

O=C(c1ccc(O)cc1O)c1ccc(O)cc1O
inactive: [1] | [2] | [3] | [4] | [5] | [6] | [7] | [8] | [9] | [10] | [19] | [11] | [12] | [17] | [18]

NC(=S)N/N=C/c1cccnc1
inactive: [1] | [2] | [3] | [4] | [5] | [6] | [7] | [8] | [9] | [10] | [19] | [11] | [12] | [13] | [14] | [15] | [17] | [18]

Nc1ccccc1S(=O)(=O)O
inactive: [1] | [2] | [3] | [4] | [5] | [6] | [7] | [8] | [9] | [10] | [19] | [11] | [12] | [13] | [14] | [15] | [17] | [18]

Nc1cc(S(=O)(=O)O)cc2cc(S(=O)(=O)O)cc(O)c12
inactive: [1] | [2] | [3] | [4] | [5] | [6] | [7] | [8] | [9] | [10] | [19] | [12] | [13] | [15]

CCCCc1ccc(Cl)cc1
inactive: [1] | [2] | [3] | [4] | [5] | [6] | [7] | [8] | [9] | [10] | [19] | [11] | [12] | [13] | [14] | [15] | [17] | [18]

CCC(N)(CO)CO
inactive: [1] | [2] | [3] | [4] | [5] | [6] | [7] | [8] | [9] | [10] | [19] | [11] | [12] | [14] | [15] | [16] | [17] | [18]

Nc1nc(N)c2nc(-c3ccccc3)c(N)nc2n1
inactive: [1] | [2] | [3] | [4] | [5] | [8] | [9] | [10] | [15] | [16] | [17] | [18]
active: [6] 18.2 µM | [7] 29.2 µM and 17.8 µM

c1ccc(CNCc2ccccc2)cc1
inactive: [1] | [2] | [3] | [4] | [5] | [6] | [7] | [8] | [9] | [10] | [19] | [11] | [12] | [13] | [14] | [15] | [16] | [17] | [18]

CC(C)(C)CC(C)(C)c1ccc(OCCOCC[N+](C)(C)Cc2ccccc2)cc1
active: [1] 24.3 µM and 10.6 µM
inactive: [2] | [3] | [4] | [5] | [6] | [7] | [9] | [10] | [20] | [14] | [17]
20.4 µM (active) and inactive: [8]

CSc1ccc2c(c1)N(CCC1CCCCN1C)c1ccccc1S2 (stereo not given)
active: [1] 24.2 µM and 26.6 µM
45.6 µM (active) and inactive: [8]
inactive: [2] | [3] | [4] | [5] | [6] | [7] | [10] | [15] | [16] | [17]
40.6 µM (active) and inactive: [9]
